# From PubChem BioAssay (Tox21)
# Where “and” joins values, the source holds several entries; their conditions need not be identical. Equal entries are not always repeated. Results filed as inconclusive are left out. A call without a number means that no potency is given here. Calls of active or inactive are those of the source. The call rests on the fitted dose curve; in most records, active means well fitted cell-killing curve with a large enough effect in the repeat runs; inconclusive means weak or mixed curves, or effect the other way; inactive means flat fitted curve, though single readings scatter.
# Assay: qHTS assay to identify small molecule antagonists of the estrogen receptor alpha (ER-alpha) signaling pathway using the BG1 cell line in the presence of 0.1 nM 17-beta-estradiol - cell viability counter screen (AID 1259241); further: nearly all actives have a fitted effect of over 40% in size
# Conditions: VM7Luc4E2 (BG1) viability, CellTiter-Fluor protease, 22 h, 0.1 nM estradiol agonist added; series mostly up to 92.4 µM; activity change, negative = cytotoxicity: at the top concentration
# Method in brief: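 VM7Luc4E2 cells (endogenous full-length ER-alpha, 4xERE-luciferase), cultured 5 days in charcoal-stripped serum, exposed to compounds with 0.1 nM 17beta-estradiol (final) for 22 hr at 37C. Viability read in same wells as live-cell protease fluorescence after 30 min.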
# Potency means the concentration at half of the fitted maximal effect.
SMILES,Potency,"activity change, negative = cytotoxicity"
CCCCC(CC)COC(=O)c1ccc(C(=O)OCC(CC)CCCC)c(C(=O)OCC(CC)CCCC)c1 (stereo unspecified),inactive,–
C[C@]12CCC(=O)C(O)=C1CC[C@@H]1[C@@H]2CC[C@]2(C)C(=O)CC[C@@H]12,inactive,–
Oc1cc(Cl)ccc1Oc1ccc(Cl)cc1Cl,–,-19.4% [at 42.5 µM] (inactive)
CCC(C)(c1ccc(O)cc1)c1ccc(O)cc1,inactive,–
O=C(NC(=O)c1c(F)cccc1F)Nc1ccc(Cl)cc1,inactive,–
c1cc(OCC2CO2)ccc1Cc1ccc(OCC2CO2)cc1 (stereo unspecified),inactive,–
C#CCOS(=O)OC1CCCCC1Oc1ccc(C(C)(C)C)cc1 (stereo unspecified),–,-26.7% (inactive)
CCN(CC)C(=O)SCc1ccc(Cl)cc1,inactive,–
CC(C)Oc1cc(-n2nc(C(C)(C)C)oc2=O)c(Cl)cc1Cl,inactive,–
O=C(Nc1ccc(Br)cc1)c1cc(Br)cc(Br)c1O,inactive,–
CNC(=O)Oc1cccc2c1OC(C)(C)O2,inactive,–
CC(C)=CC1C(C(=O)OCc2coc(Cc3ccccc3)c2)C1(C)C (stereo unspecified),inactive,–
NNC(N)=S,inactive,–
Nc1cccnc1,inactive,–
CN(C)c1ccc(C(=O)c2ccc(N(C)C)cc2)cc1,–,-22.5% (inactive)
N#Cc1cc(Br)c(O)c(Br)c1,inactive,–
O=[N+]([O-])c1ccc(O)c([N+](=O)[O-])c1,30.8 µM (active) and 27.3 µM (active),–
CCN(CC)C(=O)/C(Cl)=C(\C)OP(=O)(OC)OC,inactive,–
Oc1cc(Cl)c(Cl)cc1Cl,inactive,–

SMILES,Potency,"activity change, negative = cytotoxicity"
CCOC(=S)S,inactive,–
COP(=S)(OC)Oc1ccc([N+](=O)[O-])cc1,inactive,–
O=S(=O)(Oc1ccc(Cl)cc1)c1ccc(Cl)cc1,inactive,–
N#CC(Br)Br,inactive,–
CCOP(=S)(OCC)O/N=C(\C#N)c1ccccc1,inactive,–
CCC(C)(C)c1ccc(O)cc1,inactive,–
Nn1cnnc1,inactive,–
NC(=S)Nc1ccccc1,inactive,–
Nc1ccncc1,inactive,–
CC(O)CCO (stereo unspecified),inactive,–
Oc1c(Cl)c(Cl)c(Cl)c(Cl)c1Cl,inactive,–
CCOc1cc(Oc2ccc(C(F)(F)F)cc2Cl)ccc1[N+](=O)[O-],inactive,–
CCOc1cc(C=O)ccc1O,inactive,–
CC(C)c1ccc(CO)cc1,inactive,–
CCOC(=O)C(C)OC(=O)c1cc(Oc2ccc(C(F)(F)F)cc2Cl)ccc1[N+](=O)[O-] (stereo unspecified),inactive,–
Clc1nc(Cl)nc(Cl)n1,inactive,–
O=C1C=CC(=O)C=C1,inactive,–
CCOCN(C(=O)CCl)c1c(C)cccc1CC,inactive,–
C=CCc1ccc(OC)cc1,inactive,–

# Assay: qHTS assay to identify small molecule antagonists of the androgen receptor (AR) signaling pathway using the MDA cell line in the presence of 0.5 nM R1881 - cell viability counter screen (AID 1259242); further: nearly all actives have a fitted effect of over 45% in size
# Conditions: MDA-kb2 viability, CellTiter-Fluor protease fluorescence, 16 h; series mostly up to 92.4 µM; viability change, negative = cytotoxic: at the top concentration
# Method in brief: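 Cells seeded at 3,000/well and allowed 5 hr at 37C, 0% CO2 before compound transfer and R1881 (0.5 nM final) addition; 16 hr later, live-cell protease fluorescence indicated cytotoxicity.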
SMILES,Potency,"viability change, negative = cytotoxic"
CCCCC(CC)COC(=O)c1ccc(C(=O)OCC(CC)CCCC)c(C(=O)OCC(CC)CCCC)c1 (stereo unspecified),inactive,–
C[C@]12CCC(=O)C(O)=C1CC[C@@H]1[C@@H]2CC[C@]2(C)C(=O)CC[C@@H]12,inactive,–
Oc1cc(Cl)ccc1Oc1ccc(Cl)cc1Cl,31.4 µM (active),–
CCC(C)(c1ccc(O)cc1)c1ccc(O)cc1,inactive,–
O=C(NC(=O)c1c(F)cccc1F)Nc1ccc(Cl)cc1,inactive,–
c1cc(OCC2CO2)ccc1Cc1ccc(OCC2CO2)cc1 (stereo unspecified),inactive,–
C#CCOS(=O)OC1CCCCC1Oc1ccc(C(C)(C)C)cc1 (stereo unspecified),6.11 µM (active),–
CCN(CC)C(=O)SCc1ccc(Cl)cc1,inactive,–
CC(C)Oc1cc(-n2nc(C(C)(C)C)oc2=O)c(Cl)cc1Cl,inactive,–
O=C(Nc1ccc(Br)cc1)c1cc(Br)cc(Br)c1O,13.3 µM (active),–
CNC(=O)Oc1cccc2c1OC(C)(C)O2,inactive,–
CC(C)=CC1C(C(=O)OCc2coc(Cc3ccccc3)c2)C1(C)C (stereo unspecified),–,-0.385% (inactive)
NNC(N)=S,inactive,–
Nc1cccnc1,inactive,–
CN(C)c1ccc(C(=O)c2ccc(N(C)C)cc2)cc1,–,-9.06% (inactive)
N#Cc1cc(Br)c(O)c(Br)c1,inactive,–
O=[N+]([O-])c1ccc(O)c([N+](=O)[O-])c1,24.4 µM (active) and 27.3 µM (active),–
CCN(CC)C(=O)/C(Cl)=C(\C)OP(=O)(OC)OC,inactive,–
Oc1cc(Cl)c(Cl)cc1Cl,inactive,–

SMILES,Potency,"viability change, negative = cytotoxic"
CCOC(=S)S,inactive,–
COP(=S)(OC)Oc1ccc([N+](=O)[O-])cc1,inactive,–
O=S(=O)(Oc1ccc(Cl)cc1)c1ccc(Cl)cc1,inactive,–
N#CC(Br)Br,inactive,–
CCOP(=S)(OCC)O/N=C(\C#N)c1ccccc1,inactive,–
CCC(C)(C)c1ccc(O)cc1,inactive,–
Nn1cnnc1,inactive,–
NC(=S)Nc1ccccc1,–,-1.4% (inactive)
Nc1ccncc1,inactive,–
CC(O)CCO (stereo unspecified),inactive,–
Oc1c(Cl)c(Cl)c(Cl)c(Cl)c1Cl,inactive,–
CCOc1cc(Oc2ccc(C(F)(F)F)cc2Cl)ccc1[N+](=O)[O-],inactive,–
CCOc1cc(C=O)ccc1O,inactive,–
CC(C)c1ccc(CO)cc1,inactive,–
CCOC(=O)C(C)OC(=O)c1cc(Oc2ccc(C(F)(F)F)cc2Cl)ccc1[N+](=O)[O-] (stereo unspecified),inactive,–
Clc1nc(Cl)nc(Cl)n1,inactive,–
O=C1C=CC(=O)C=C1,inactive,–
CCOCN(C(=O)CCl)c1c(C)cccc1CC,inactive,–
C=CCc1ccc(OC)cc1,inactive,–
